Experimental data reported in the supplement of paper PMC11732987, “Enantioselective OTUD7B fragment discovery through chemoproteomics screening and high-throughput optimisation” (Communications Chemistry, 2025).

Columns and labels:
Assay in all cases: log2 ratio of Biotin-Ahx-Ub-VS probe labelling (fragment/DMSO); higher = less target engagement (more negative = stronger competition), active = hit call of the paper (q ≤ 0.05, log2 ratio ≤ -1)
Conditions in all cases: compound concentration: 200 uM; treatment time: 3 h
[1] = biological target: T1, ALG13 (UniProt Q9NP73)
T1 sequence (whole entry): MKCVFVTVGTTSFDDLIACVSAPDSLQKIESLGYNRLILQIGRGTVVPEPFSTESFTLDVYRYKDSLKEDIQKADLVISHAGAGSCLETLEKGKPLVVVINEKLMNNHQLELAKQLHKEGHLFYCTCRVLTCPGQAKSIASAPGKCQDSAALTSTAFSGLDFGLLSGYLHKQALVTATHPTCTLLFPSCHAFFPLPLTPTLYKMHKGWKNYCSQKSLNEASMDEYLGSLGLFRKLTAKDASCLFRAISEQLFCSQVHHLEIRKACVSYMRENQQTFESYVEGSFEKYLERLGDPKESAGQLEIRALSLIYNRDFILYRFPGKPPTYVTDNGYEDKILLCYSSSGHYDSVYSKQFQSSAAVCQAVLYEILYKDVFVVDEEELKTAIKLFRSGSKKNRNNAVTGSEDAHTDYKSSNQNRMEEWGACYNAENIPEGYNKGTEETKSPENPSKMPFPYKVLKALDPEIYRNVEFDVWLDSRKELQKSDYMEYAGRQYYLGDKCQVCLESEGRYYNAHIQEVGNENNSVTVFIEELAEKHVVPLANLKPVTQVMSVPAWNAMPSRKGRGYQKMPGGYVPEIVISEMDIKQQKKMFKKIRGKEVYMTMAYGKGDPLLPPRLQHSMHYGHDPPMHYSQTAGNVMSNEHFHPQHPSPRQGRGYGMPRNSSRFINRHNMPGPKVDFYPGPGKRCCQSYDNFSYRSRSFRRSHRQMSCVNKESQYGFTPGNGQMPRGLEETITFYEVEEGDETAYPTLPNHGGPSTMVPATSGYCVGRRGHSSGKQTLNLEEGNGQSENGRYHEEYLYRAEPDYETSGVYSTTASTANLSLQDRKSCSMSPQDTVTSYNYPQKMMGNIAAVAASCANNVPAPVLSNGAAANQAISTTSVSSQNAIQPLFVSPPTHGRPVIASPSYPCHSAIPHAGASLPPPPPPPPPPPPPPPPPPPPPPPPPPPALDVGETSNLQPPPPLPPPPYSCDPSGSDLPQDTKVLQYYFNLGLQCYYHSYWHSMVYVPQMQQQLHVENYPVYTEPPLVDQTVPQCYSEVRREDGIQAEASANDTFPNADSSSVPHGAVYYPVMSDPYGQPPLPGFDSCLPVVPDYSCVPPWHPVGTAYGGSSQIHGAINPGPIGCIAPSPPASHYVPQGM
Method in brief: (§1)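 HEK293T lysate (495 µg per sample, in Tris/CHAPS/IGEPAL buffer with protease inhibitors) was exposed in triplicate for 3 h to fragment at 200 µM or to vehicle, then to Biotin-Ahx-Ub-VS at 0.5 µM final for 1 h. Labelled DUBs were enriched on NeutrAvidin, digested with LysC and trypsin, and analysed by diaPASEF LC-MS/MS. Spectronaut label-free quantities were normalised to the global median, and values are average log2 ratios of fragment over vehicle from an unpaired t-test. Only proteins with ≥2 unique peptides were used.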

[2] = biological target: ATXN3 (UniProt P54252)
ATXN3, sequence (P54252 whole entry): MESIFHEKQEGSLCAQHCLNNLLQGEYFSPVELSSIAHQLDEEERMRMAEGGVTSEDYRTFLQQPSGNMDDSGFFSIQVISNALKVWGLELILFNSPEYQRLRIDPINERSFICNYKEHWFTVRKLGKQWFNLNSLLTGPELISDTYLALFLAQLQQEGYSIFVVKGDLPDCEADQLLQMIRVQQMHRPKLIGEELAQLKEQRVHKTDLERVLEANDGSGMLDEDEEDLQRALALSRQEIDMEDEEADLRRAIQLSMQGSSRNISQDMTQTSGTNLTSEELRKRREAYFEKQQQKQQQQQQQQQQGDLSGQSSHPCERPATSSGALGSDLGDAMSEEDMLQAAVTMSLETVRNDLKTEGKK
Method in brief: as §1

[3] = biological target: T2, BAP1 (UniProt Q92560)
T2 sequence (whole entry): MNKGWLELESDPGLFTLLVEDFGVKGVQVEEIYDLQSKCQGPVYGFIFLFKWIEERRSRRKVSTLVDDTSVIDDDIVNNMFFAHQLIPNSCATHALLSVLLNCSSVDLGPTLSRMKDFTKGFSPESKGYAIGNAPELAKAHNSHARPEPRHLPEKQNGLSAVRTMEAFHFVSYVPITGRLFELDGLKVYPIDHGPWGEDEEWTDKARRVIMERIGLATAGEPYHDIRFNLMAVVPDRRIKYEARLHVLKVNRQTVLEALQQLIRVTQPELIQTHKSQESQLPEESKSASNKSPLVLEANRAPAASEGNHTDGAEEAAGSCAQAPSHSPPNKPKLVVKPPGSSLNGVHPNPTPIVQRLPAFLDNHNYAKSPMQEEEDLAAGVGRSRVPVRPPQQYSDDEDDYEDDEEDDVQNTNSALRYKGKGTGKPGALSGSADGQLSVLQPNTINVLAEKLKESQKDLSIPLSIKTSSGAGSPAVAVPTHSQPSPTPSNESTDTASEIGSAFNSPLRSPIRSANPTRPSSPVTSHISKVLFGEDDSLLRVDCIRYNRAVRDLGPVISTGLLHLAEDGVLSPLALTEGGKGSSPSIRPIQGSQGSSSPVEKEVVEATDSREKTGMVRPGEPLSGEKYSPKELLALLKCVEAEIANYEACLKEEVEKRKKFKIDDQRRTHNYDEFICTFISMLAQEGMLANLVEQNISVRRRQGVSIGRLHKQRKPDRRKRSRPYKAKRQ
Method in brief: as §1

[4] = biological target: EIF3F (UniProt O00303)
EIF3F, sequence (O00303 whole entry): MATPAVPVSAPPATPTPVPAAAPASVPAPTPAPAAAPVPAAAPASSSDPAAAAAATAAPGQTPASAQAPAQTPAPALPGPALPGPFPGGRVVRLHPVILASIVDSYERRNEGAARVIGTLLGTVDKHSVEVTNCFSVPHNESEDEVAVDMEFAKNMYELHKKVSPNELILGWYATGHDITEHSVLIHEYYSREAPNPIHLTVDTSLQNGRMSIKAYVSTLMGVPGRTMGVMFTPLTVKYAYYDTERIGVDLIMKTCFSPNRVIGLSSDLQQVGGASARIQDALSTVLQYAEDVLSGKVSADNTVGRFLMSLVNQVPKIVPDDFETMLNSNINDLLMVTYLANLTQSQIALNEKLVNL
Method in brief: as §1

[5] = biological target: EIF3H (UniProt O15372)
EIF3H, sequence (O15372 whole entry): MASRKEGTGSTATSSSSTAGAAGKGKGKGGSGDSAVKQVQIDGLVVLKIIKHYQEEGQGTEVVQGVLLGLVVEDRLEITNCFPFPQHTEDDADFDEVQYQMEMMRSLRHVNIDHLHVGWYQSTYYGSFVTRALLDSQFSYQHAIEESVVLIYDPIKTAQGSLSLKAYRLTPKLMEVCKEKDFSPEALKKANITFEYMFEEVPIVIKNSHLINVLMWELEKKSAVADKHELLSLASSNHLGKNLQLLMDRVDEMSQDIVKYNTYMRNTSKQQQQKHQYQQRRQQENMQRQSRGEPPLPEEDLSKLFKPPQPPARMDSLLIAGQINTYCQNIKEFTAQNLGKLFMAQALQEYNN
Method in brief: as §1

[6] = biological target: T3, FAM105A (UniProt Q9NUU6)
T3 sequence (whole entry): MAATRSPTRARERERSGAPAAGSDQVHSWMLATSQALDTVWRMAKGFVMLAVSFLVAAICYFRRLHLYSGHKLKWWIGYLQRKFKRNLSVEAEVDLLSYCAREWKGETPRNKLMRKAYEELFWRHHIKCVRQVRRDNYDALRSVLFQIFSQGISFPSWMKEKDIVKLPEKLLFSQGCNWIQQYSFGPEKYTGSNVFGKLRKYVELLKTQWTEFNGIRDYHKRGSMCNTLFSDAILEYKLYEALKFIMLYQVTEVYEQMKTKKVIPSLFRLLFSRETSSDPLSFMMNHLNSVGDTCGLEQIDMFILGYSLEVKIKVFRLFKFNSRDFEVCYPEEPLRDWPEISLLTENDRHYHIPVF
Method in brief: as §1

[7] = biological target: OTUB1 (UniProt Q96FW1)
OTUB1, sequence (Q96FW1 whole entry): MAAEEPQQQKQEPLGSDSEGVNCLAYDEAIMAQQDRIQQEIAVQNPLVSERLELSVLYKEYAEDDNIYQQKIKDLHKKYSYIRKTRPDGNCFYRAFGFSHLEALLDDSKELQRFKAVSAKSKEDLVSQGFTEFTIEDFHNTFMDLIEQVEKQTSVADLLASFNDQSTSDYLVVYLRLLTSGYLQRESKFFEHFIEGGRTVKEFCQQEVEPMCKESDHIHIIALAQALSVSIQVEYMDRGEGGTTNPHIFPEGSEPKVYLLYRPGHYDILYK
Method in brief: as §1

[8] = biological target: T4, OTUD4 (UniProt Q01804)
T4 sequence (whole entry): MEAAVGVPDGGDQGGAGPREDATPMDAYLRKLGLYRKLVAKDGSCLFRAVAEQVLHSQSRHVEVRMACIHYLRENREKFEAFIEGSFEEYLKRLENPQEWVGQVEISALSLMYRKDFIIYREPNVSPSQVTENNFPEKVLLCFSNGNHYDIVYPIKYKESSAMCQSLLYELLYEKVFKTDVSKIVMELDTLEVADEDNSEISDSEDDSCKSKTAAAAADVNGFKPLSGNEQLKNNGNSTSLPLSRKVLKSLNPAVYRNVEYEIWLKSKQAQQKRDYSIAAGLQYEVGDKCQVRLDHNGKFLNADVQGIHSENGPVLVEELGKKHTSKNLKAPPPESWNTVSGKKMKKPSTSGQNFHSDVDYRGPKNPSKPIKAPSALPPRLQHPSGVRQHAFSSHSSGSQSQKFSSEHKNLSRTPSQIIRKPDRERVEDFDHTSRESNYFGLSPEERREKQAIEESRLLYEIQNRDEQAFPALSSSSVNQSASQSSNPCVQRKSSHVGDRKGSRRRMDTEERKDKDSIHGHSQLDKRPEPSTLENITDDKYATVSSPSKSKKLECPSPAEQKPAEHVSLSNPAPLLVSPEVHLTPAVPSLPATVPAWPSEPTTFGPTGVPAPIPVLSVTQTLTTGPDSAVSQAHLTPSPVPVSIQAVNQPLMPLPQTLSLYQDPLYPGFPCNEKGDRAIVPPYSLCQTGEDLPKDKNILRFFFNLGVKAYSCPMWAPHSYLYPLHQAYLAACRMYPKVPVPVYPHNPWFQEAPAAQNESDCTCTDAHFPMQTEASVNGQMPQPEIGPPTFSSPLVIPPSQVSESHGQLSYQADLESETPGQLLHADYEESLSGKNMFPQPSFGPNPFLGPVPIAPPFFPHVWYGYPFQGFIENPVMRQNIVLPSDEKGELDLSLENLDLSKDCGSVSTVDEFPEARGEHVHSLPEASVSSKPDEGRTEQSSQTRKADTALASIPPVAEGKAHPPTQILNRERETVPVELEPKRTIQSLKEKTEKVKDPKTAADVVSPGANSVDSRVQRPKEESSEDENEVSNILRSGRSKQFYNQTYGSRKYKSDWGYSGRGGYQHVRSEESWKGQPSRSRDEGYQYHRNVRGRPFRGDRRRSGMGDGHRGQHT
Method in brief: as §1

[9] = biological target: T5, OTUD5 (UniProt Q96G74)
T5 sequence (whole entry): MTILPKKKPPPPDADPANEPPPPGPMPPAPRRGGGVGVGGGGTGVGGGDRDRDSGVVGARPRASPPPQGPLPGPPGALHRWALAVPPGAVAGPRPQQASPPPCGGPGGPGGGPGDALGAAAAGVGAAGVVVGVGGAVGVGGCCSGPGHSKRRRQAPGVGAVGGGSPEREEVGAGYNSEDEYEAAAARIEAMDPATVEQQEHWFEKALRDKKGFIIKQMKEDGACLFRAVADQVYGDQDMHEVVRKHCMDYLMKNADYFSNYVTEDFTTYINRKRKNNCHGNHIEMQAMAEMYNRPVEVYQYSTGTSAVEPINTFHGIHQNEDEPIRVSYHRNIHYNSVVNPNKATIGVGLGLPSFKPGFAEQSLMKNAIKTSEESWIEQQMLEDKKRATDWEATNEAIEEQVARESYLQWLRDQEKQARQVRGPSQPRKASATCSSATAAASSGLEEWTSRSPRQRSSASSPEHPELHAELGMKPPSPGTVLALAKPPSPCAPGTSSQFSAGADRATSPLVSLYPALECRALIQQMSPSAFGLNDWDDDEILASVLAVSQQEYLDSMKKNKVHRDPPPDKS
Method in brief: as §1

Measured: log2 ratio of Biotin-Ahx-Ub-VS probe labelling

CN1c2ccccc2C(NC(=O)CCl)CS1(=O)=O (centres undefined)
active: [3] -2.33 | [8] -1.65
inactive: [1] -0.325 | [2] -0.142 | [4] -0.327 | [5] 0.0135 | [6] 0.147 | [7] -0.0194 | [9] -0.14
